RORg inh: ROR gamma (mouse) transcription inhibition; P51450; Drosophila S2 Gal4-RORgamma UAS-luciferase reporter, 20 h; Potency, µM (titrated, usually from 53.6 µM), for the others: at the top dose activity change, negative = inhibition, most hits filed as inhibitors; 5.4% of 310,000 active; AID 2551; further: nearly all actives have a fitted effect of over 60% in size
Target sequence (P51450 whole entry, looked up, the tested form may be a part): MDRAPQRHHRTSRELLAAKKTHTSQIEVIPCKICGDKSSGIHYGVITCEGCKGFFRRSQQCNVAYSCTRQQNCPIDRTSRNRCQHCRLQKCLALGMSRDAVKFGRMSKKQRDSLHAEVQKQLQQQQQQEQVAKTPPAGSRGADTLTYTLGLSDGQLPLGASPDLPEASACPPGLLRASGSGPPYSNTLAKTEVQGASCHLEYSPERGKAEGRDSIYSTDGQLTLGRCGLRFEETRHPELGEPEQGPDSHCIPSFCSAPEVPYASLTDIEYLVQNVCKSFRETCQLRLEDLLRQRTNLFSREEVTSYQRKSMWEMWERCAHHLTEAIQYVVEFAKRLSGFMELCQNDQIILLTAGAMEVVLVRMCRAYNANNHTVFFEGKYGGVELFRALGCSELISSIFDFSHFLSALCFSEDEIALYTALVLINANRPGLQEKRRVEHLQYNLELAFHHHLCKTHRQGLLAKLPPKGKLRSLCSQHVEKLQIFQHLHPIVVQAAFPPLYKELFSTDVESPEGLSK
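Schneider cells (Drosophila), stable Gal4 DBD–ROR gamma + UAS-luc; 1 hr cmpd preincubation; Cu2+ induction 700 uM final; 20 hr ambient; luminescence.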
VP16 counter: inhibits Gal4-VP16 luciferase reporter, ROR gamma counter-screen; 3.5% of 310,000 active; AID 2546; Potency, µM (titrated, usually from 53.6 µM), for the others: at the highest dose activity, negative = inhibition, hits mostly inhibitors; Drosophila S2 Gal4-VP16 UAS-luciferase, luminescence, 20 h;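 further: Gal4-VP16 expression switched on by copper sulfate through the metallothionein promoter; nearly all actives have a fitted effect of over 50% in size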
ALDH1A1 inh: inhibitors of human aldehyde dehydrogenase 1A1. P00352. Purified ALDH1A1, NADH fluorescence, propionaldehyde substrate. Potency, µM (highest dose often 75.3 µM), for the others: at the highest dose activity, negative = inhibition, most hits filed as inhibitors. 7.3% of 220,000 active; active means well fitted inhibition curve with a large enough effect, not every such curve was filed as active; inconclusive means small, poorly fitted or top-dose-only effect, or another doubt; inactive means no such curve, though single readings can be large or run the other way;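 further: plate controls were no enzyme wells and a reference inhibitor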
PLK1 PBD block: PLK1 (human) polo-box domain binding inhibition | P53350 | Plk1 PBD binding of FITC phosphopeptide, fluorescence polarization | Potency, µM, without a hit: max response, negative = inhibition, most hits filed as inhibitors | 2.8% of 360,000 active | AID 720504; further: series mostly up to about 57 µM; nearly all actives have a fitted effect of over 65% in size
Sfp PPTase inh: inhibitors of Bacillus subtilis Sfp phosphopantetheinyl transferase. Potency, µM, inactives show largest response in the series, negative = inhibition, most hits filed as inhibitors. Q9F4F7. Biochemical Sfp PPTase activity, qHTS. 3.5% of 310,000 active;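 further: the enzyme is Sfp with the accession as filed and its product quenches rhodamine fluorescence; 0% = enzyme reaction without inhibitor and -100% = no enzyme wells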
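With Hepes-Na pH 7.6 buffer containing 10 mM MgCl2, Sfp (15 nM) modified BHQ-2-YbbR (12.5 uM) using rhodamine-CoA (5 uM). Two reads 30 minutes apart at 525/598 nm yielded each well's rate.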
* hit, by the source's call; ? = inconclusive; · = not tested or not shown; [ ] = remark or other dose. Only some compounds are listed: those with a hit (about 12% of all), similar ones and a draw of the others. Unless noted, the call rests on the fitted dose curve; in most records, active means well fitted curve in the direction sought with a large enough effect; inconclusive means small, poorly fitted or top-dose-only effect, or another doubt; inactive means no such curve, though single readings can be large; an effect the other way counts as inactive or inconclusive. Unless noted, on the % scale 0 is the no-effect control and ±100 the full control effect; potency means the concentration at half of the fitted maximal effect.

SMILES	RORg inh	VP16 counter	ALDH1A1 inh	PLK1 PBD block	Sfp PPTase inh
Cc1ccc(NC(=O)CCS(=O)(=O)c2ccc(Br)s2)cc1	41%	17%	·	27µM*	6%
O=C(O)c1ccc(N/N=C/C=C/c2ccccc2)cc1	11µM*	1.1µM*	·	-5%	4%
O=C(NC1CCCCC1)C(C1CC1)n1c(=O)c(-c2cc3ccccc3[nH]2)nc2ccccc21 (centres undefined)	·	·	·	-7%	·
CC(C)(C)c1ccc(C(=O)NC(=S)NCC2CCCO2)cc1 (centres undefined)	2.2µM*	5.6µM*	?	1%	0%
O=C(O)c1cccc(NC(=S)NCc2ccccc2)c1	-3%	-3%	12%	0%	7%
N#Cc1c(N)n(CCc2ccc(F)cc2)c2nc3ccccc3nc12	-1%	1%	?	6%	12%
COc1ccc(-c2cc(-c3n[nH]c(=S)n3-c3cc(OC)ccc3OC)[nH]n2)cc1	?	-3%	20µM*	-25%	?
CN[C@@H]1NC(=O)c2ccccc2N1Cc1ccc(F)cc1	·	·	16%[13.5 µM]	·	·
Cc1ccc(/C=N/NC(=O)C(C)Oc2cccc3ccccc23)o1 (centres undefined)	16µM*	?	·	-19%	56µM*
Cc1cc(C=O)c(C)n1-c1ccc(N2CCCC2)c([N+](=O)[O-])c1	13%	0%	0.45µM*	?	0%
O=C(c1ccc(Cl)c([N+](=O)[O-])c1)N1CCN(Cc2ccc3c(c2)OCO3)CC1	8%	2%	19µM*	-8%	18%
O=C(O)CCCc1ccc2ccc3ccccc3c2c1	·	·	3%[13.5 µM]	·	·
COC(=O)c1sc2nc3c(c(-c4cccs4)c2c1N)CCCC3	16%	-1%	?	-13%	79µM*
O=C(COC(=O)COc1ccc(Br)cc1)NCCC1=CCCCC1	-1%	-11%	?	3%	15%
CCN(CC(=O)Nc1cccc(F)c1)Cc1nc2ccccc2c(=O)[nH]1	?	?	?	6%	?
CCOC(=S)SCC(=O)Nc1nc(-c2ccc(Br)cc2)cs1	5µM*	6.3µM*	0%	-17%	29%
COC(=O)[C@]12CCCCC=C1N(Cc1cccc3ccccc13)C(=O)[C@H](CC(=O)NCCc1ccccc1OC)C2	·	·	·	-5%	·
O=C(N/N=C/c1ccccn1)c1cccc([N+](=O)[O-])c1	4.5µM*	13µM*	?	-6%	-44%
Cc1ccc(-c2cc3nc(-c4ccccc4)cc(NCCCO)n3n2)cc1	·	·	·	6%	·
CC(=O)OCC1=C(C(=O)O)N2C(=O)C(NC(=O)Cc3cccs3)C2SC1 (centres undefined)	4%	15%	-13%	·	-52%
Oc1cccc(-c2ccc3nccn3c2)c1	·	·	·	2%	·
O=[N+]([O-])c1ccccc1/C=C\C=N\N1CCN(c2ccccc2)CC1	?	0%	?	-4%	11%
Nc1ccc(S(=O)(=O)c2ccc(NC(=O)c3cccnc3)cc2)cc1	·	·	4%[13.5 µM]	-13%	·
FC(F)(F)C1=NNC(c2ccc3ccccc3c2)=NN1	·	·	·	-15%	·
CCOC(=O)c1sc(NCc2ccco2)c(-c2nc3ccccc3s2)c1N	19%	6%	?	-11%	?
SMILES	RORg inh	VP16 counter	ALDH1A1 inh	PLK1 PBD block	Sfp PPTase inh
Cc1nc2ccccc2c2c(N)c3ccccc3n12	10%	-26%	-6%	12µM*	-1%
COc1ccccc1-n1nnnc1SCC(=O)Nc1ccc(C)c(N)c1	38%	-5%	·	-8%	79µM*
CCCCC#Cc1nc(N)c2ncn([C@@H]3O[C@H](C(=O)NCC)[C@@H](O)[C@H]3O)c2n1	·	·	7.9µM*	·	·
N#Cc1c(N)sc2c1CCN(CCc1ccccc1)C2	-33%	-9%	?	-13%	-4%
CCOC(=O)[C@]12CCC=C1N(CCC1=CCCCC1)C(=O)[C@H](CC(=O)N1CCCCC1)C2	·	·	·	-8%	·
O=C(CN1CCOCC1)NNC(=S)Nc1ccccc1	29%	1.3µM*	-15%	-12%	-21%
CS(=O)(=O)c1ccc2nc(NC(=O)c3ccco3)sc2c1	?	?	7%	-3%	2%
Cn1ccc(C(=O)NC(=S)N2CCSCC2)n1	11µM*	-10%	?	-20%	45µM*
C[C@@]12CC[C@@H]3[C@@H](CC[C@H]4C[C@@H](O)CC[C@]43C)[C@H]1CC[C@@H]2c1cc(C(F)(F)F)n[nH]1	·	·	3%[13.5 µM]	·	·
CC1CCC(=O)N(CCSc2ccccc2)CC1 (centres undefined)	-33%	?	·	-1%	24%
CCN(CC)NC(=S)Nc1ccccc1	3.2µM*	?	2%	-12%	8%
CCN(CC)c1ccc(/C=N/NS(=O)(=O)c2cccc([N+](=O)[O-])c2)cc1	-17%	21%	3.5µM*	?	?
CC(C)(C)c1ccc(S(=O)(=O)NC(=O)C2(C)CCN2C(=O)C2(c3ccccc3)CC2)cc1 (centres undefined)	·	·	·	-7%	·
CCn1c(SCC(=O)N2CCN(c3ccccc3)CC2)nc2c(c1=O)SC(C)C2 (centres undefined)	?	-17%	2.2µM*	-6%	14%
C=CCn1c(N)cc(=O)nc1SCC(=O)NC(C)c1ccccc1 (centres undefined)	2%	18µM*	-9%	-8%	-3%
O=C(Nc1nccs1)c1cc(-c2ccccc2)nc2ccccc12	11µM*	?	-7%	-3%	1%
CC(C)(C)n1ncc2c(=O)n(CC(=O)OCc3ccccc3)cnc21	8.9µM*	1.6µM*	-15%	3%	-7%
COc1cc(OC)nc(Nc2nc(C(N)Cc3ccc(Cl)cc3)cs2)n1 (centres undefined)	·	·	·	-9%	·
Cn1cc(CN2CCCC(CO)(Cc3ccccc3)C2)c2ccccc21 (centres undefined)	-1%	7%	-14%	-13%	2%
CC1=C(C(=O)N2CCCCCC2)CC(CC(=O)NC2CCCC2)C(=O)N1CCC1=CCCCC1 (centres undefined)	·	·	·	-6%	·
COc1cc(NC(=O)CN2CCN(c3ccccc3F)CC2)cc(OC)c1	5%	0%	22µM*	-13%	1%
O=C(NNC(=O)c1ccccc1OCc1ccc(F)cc1)c1ccccc1O	4.5µM*	10µM*	·	-9%	16%
Cc1cccc(C)c1OCC(=O)NCC1COc2ccccc2O1 (centres undefined)	·	·	·	-4%	·
CC(C)(C)OC(=O)NCC12C=CC(O1)C1C(=O)N(Cc3ccccc3)C(=O)C12 (centres undefined)	?	?	3.2µM*	-9%	71µM*
CC(=O)Nc1nc(N2C(=O)c3ccccc3C2=O)n(-c2ccccc2)n1	?	-27%	-11%	-11%	8.9µM*
Cc1cc(C(=O)CN2C(=O)c3ccccc3S2(=O)=O)c(C)n1CC1CCCO1 (centres undefined)	2.2µM*	8.9µM*	?	0%	-11%
CC(=O)N1CCC2(CCN(Cc3ccncc3)CC2)CC1	1%	-17%	-3%	·	19%
